# Hits are enriched below; roughly 22% of the tested compounds scored in any of these assays.
# Shiga toxin inh: Shiga toxin inhibition; inhibition, % at 38.7 µM; AID 2315; Vero cells, Shiga toxin protein synthesis inhibition reporter; 290,000 compounds, 9.2% hits; in the data active = inhibition mostly above about 28%, no sharp cut-off; inactive = mostly below about 43%; also: 0% is about no effect
# Pf growth 96h: P. falciparum growth inhibition at 96 hours | P. falciparum luciferase reporter growth, 96 h | Potency, µM (doses to about 28.7 µM), for inactives: at the highest dose activity change, negative = inhibition, most hits filed as inhibitors | 320,000 compounds, 6.9% hits | AID 504834; also: potency is read from the fitted curve at half-maximal effect; % is scaled to controls: 0 for no effect and ±100 for the full control effect
#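 Parasite growth measured via integrated firefly luciferase reporter in P. falciparum. Infected erythrocytes at 2% hematocrit, 0.05% parasitemia final were treated 96 hours at 37 C under 5% CO2, and luminescence was read.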
# Pf growth 48h: P. falciparum growth inhibition at 48 hours (one generation) | P. falciparum luciferase growth in erythrocytes, 48 h | Potency, µM (highest dose often 28.7 µM), for inactives: top-dose activity change, negative = inhibition, actives largely listed as inhibitors | 310,000 compounds, 5.9% hits | AID 504832; also: potency is read from the fitted curve at half-maximal effect; % is scaled to controls: 0 for no effect and ±100 for the full control effect
#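 Read-out is firefly luciferase luminescence from an integrated reporter in P. falciparum, so falling signal marks reduced parasite growth. Infected erythrocytes were at 2% hematocrit and 0.1% parasitemia (final) in Albumax-supplemented RPMI 1640.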
# Cycloheximide cs: counter-screen for Shiga toxin inhibitors: cycloheximide protein synthesis inhibition; max response, %; cell reporter, cycloheximide protein synthesis inhibition counterscreen; 300,000 compounds, 12% hits; AID 2314; in the data active = max response mostly above about 13%, no sharp cut-off; inactive = mostly below about 14%; also: read at 38.3 µM for the half of the compounds with a filed dose; 0% is about no effect
# LmPK inh: inhibitors of Leishmania mexicana pyruvate kinase; Q27686; purified LmPK, Kinase-Glo ATP luminescence, 1 h; Potency, µM (top dose mostly 57.5 µM), inactives show at the highest dose activity change, negative = inhibition, hits mostly inhibitors; 290,000 compounds, 0.37% hits; also: potency is read from the fitted curve at half-maximal effect; % is scaled to controls: 0 for no effect and ±100 for the full control effect
# Target sequence (Q27686 whole entry, looked up): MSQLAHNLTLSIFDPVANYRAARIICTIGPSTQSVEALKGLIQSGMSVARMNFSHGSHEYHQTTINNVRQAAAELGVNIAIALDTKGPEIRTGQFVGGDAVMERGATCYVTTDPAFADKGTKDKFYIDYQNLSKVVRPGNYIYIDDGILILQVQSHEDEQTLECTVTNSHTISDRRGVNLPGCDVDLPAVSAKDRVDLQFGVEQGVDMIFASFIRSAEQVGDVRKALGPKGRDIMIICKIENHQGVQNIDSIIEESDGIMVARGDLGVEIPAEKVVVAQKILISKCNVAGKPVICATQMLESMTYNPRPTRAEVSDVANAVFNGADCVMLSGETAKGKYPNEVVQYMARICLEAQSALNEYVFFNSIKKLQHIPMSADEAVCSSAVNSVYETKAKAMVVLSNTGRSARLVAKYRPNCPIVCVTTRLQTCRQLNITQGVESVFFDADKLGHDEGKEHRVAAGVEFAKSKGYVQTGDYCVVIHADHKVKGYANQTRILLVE
#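 ATP generated from ADP (0.1 mM) and PEP (0.5 mM) by 0.1 nM LmPK over 1 h at room temperature (pH 7.2 imidazole buffer) was detected by coupled luciferase luminescence. Values were normalized to uninhibited and no-enzyme wells.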
# Active calls of the source: *; i = inactive; ? = inconclusive; . = not tested or not shown; [ ] = dose if it differs, or a comment. Unless noted, calls follow the shape of the dose curve; as a rule, active = well fitted inhibition curve with a large enough effect; inconclusive = small, poorly fitted or top-dose-only effect, or another doubt; inactive = no such curve, though single readings can be large or run the other way.
SMILES,Shiga toxin inh,Pf growth 96h,Pf growth 48h,Cycloheximide cs,LmPK inh
CCOc1ccc(-c2nnc(-c3ccc(OC)cc3)o2)cc1,9,-11%,19%,-1,3%
CCOC(=O)C1(CC2CCCCO2)CCN(C(=O)Nc2ccc(C(=O)OC)cc2)CC1 (centres undefined),-13,22%,?,-2,4%
CNc1cc(C)nc(-n2nc(C)cc2C)n1,9,4.7µM*,8.3µM*,4,-6%
Cc1nnsc1C(=O)NNc1ccc(C(C)(C)C)cc1,-13,-2%,-7%,-3,14%
CCc1ccc(NC(=O)CSc2nccn(-c3ccc4c(c3)OCCO4)c2=O)cc1,.,43%,-7%,.,.
CCNC(=O)CSc1nnc(-c2cccc(S(=O)(=O)N(CC)CC)c2)n1CCc1ccccc1,-5,?,?,-2,7%
CCOCCn1c(=O)c2c(nc3n2CCCN3CCc2ccccc2)n(C)c1=O,-2,15µM*,?,-1,-13%
COc1cc(/C=N/OCC(=O)Nc2cc(C)on2)ccc1OCc1ccccc1,104*,-2%,?,18*,1%
O=C(Cc1cccs1)N1CCCC(c2nc3c(nnn3Cc3cccc(Cl)c3)c(=O)[nH]2)C1 (centres undefined),16,-8%,8.3µM*,-2,9%
CCCCn1c(N)c(N(CCC(C)C)C(=O)c2ccc(C)c(S(=O)(=O)N3CCOCC3)c2)c(=O)[nH]c1=O,.,12%,-2%,.,.
O=C(c1cc(-c2ccccc2O)on1)N1CCCCCC1,104*,44%,29%,34*,-2%
CCc1ccc(NC(=O)C(=O)c2ccccc2NC(C)=O)cc1,.,i,i,.,.
O=C(/C=C/c1cccc([N+](=O)[O-])c1)N1CCN(c2ccc(F)cc2)CC1,-7,2%,-12%,-1,-1%
Cn1c(SCC(=O)NC2CCCC2)nnc1-c1ccncc1,-17,-12%,-9%,-6,1%
COc1cccc(NC(=O)c2sc3nc4n(c(=O)c3c2C)CCC4)c1,69*,?,59%,49*,4%
CCOC(=O)N1CCC(NC(=O)c2cccn3c(=O)c4cc(Br)ccc4nc23)CC1,-12,59%,2.6µM*,-2,-1%
CN1CCN(C(=O)c2ccc(CSc3ccc(Cl)cc3)cc2)CC1,-6,4%,9%,-4,1%
CC(CN1C(C)CCCC1C)OC(=O)c1ccc(F)cc1 (centres undefined),-18,?,2%,-3,-6%
Fc1ccc(NC(=S)Nc2ccccc2N2CCOCC2)cc1Cl,-13,-29%,?,10,-2%
CCOC(=O)c1cnc(-n2nc(C)cc2C)nc1NCc1ccc2c(c1)OCO2,-15,.,4.7µM*,-1,5%
C=C(C)Cn1c(=O)c2c(nc3n2CCCN3CCc2ccccc2)n(C)c1=O,-3,-6%,?,-2,1%
CCOC(=O)c1cnc(SCC(=O)OC)nc1N,72,?,0%,34*,0%
CCOc1ccc(S(=O)(=O)NCc2ccc3c(c2)OCO3)cc1C(=O)O,2,3%,.,-4,2%
CC(=O)c1cccc(NC(=S)NC(=O)c2ccccc2)c1,103*,18%,252%,46*,2%
Cc1ccc(NC(=O)CCc2nnc3ccc(N4CCC5(CC4)OCCO5)nn23)cc1F,-7,47%,?,1,1%
O=C(c1cc(C2CC2)nn1-c1ccccc1)N1CCN(S(=O)(=O)c2c(F)cccc2F)CC1,.,?,7.4µM*,.,.
CC(NS(=O)(=O)c1cc2c3c(c1)CCC(=O)N3CCC2)c1ccccc1 (centres undefined),.,53%,2%,.,.
COc1nc(NCc2ccco2)nc(N2CCC(C)CC2)n1,16,-14%,?,-3,2%
Cc1ccc(-c2cnc3n2CCCCC3)cc1,14,?,-8%,2,6%

# Screening data deposited in PubChem by National Center for Advancing Translational Sciences (NCATS).
